Screening results deposited in PubChem BioAssay by National Center for Advancing Translational Sciences (NCATS).
HP1b chromo inh – HP1-beta chromodomain-methylated histone interaction inhibition; P83916; AlphaScreen HP1-beta / biotin-H3K9me3 peptide binding; Potency, µM (top dose mostly 114 µM), for the others: top-dose activity change, negative = inhibition, usual class: inhibitors; 390,000 tested, 0.56% active; also: nearly all actives have a fitted effect of over 70% in size
Target sequence (P83916 whole entry, looked up): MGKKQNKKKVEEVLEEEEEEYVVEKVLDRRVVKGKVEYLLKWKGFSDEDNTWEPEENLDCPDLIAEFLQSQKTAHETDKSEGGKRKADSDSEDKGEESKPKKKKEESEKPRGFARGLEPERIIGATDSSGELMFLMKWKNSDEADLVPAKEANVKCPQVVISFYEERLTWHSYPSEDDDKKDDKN
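HP1-beta protein (50 nM final) preincubated 30 min at room temperature with biotinylated H3(1-18)K9me3 peptide (50 nM) in PBS pH 7.4, 0.01% Tween-20, then compound added for 30 min. AlphaScreen streptavidin donor/nickel chelate acceptor beads (10 ug/mL final), 30 min dark, luminescence read.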
VDR inhibitor – blocks the human vitamin D receptor | P11473 | 400,000 tested, 0.93% active | AID 504847 | VDR-SRC2-3 peptide fluorescence polarization, 2 h | Potency, µM, inactives show max response, negative = inhibition, hits mostly inhibitors; also: % is scaled to controls: 0 for no effect and ±100 for the full control effect
Target sequence (P11473 whole entry, looked up): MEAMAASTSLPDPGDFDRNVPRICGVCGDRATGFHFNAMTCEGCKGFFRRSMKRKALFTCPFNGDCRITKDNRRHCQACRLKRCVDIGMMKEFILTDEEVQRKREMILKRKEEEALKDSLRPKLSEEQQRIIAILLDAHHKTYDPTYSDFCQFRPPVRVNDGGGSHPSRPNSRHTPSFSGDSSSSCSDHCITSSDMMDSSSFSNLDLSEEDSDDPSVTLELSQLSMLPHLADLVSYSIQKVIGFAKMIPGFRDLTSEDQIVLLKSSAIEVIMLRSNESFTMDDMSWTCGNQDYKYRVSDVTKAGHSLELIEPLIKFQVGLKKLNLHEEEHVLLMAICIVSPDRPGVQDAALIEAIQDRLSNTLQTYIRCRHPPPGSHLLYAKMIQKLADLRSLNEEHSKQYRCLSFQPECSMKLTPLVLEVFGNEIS
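After 23 nl compound addition and a short centrifugation, plates sat for 2 hours at ambient temperature; polarization of fluorescence then indicated loss of VDR binding to peptide SRC2-3.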
G9a block – inhibitors of human histone lysine methyltransferase G9a; G9a H3K9 monomethylation, AlphaScreen, 2 h; Potency, µM (top dose mostly 102 µM), inactives show top-dose activity, negative = inhibition, actives largely listed as inhibitors; 350,000 tested, 8.8% active; AID 504332; also: % is scaled to controls: 0 for no effect and ±100 for the full control effect; nearly all actives have a fitted effect of over 75% in size
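AlphaScreen read-out: biotin-H3K9 peptide (500 nM) methylation by 20 nM enzyme with 20 uM SAM, 2 h at room temperature after 15 min compound preincubation; anti-monomethyl H3K9 antibody plus donor/acceptor beads, 10 min dark.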
PLK1 PBD inh – PLK1 (human) polo-box domain binding inhibition | P53350 | Plk1 PBD binding of FITC phosphopeptide, fluorescence polarization | Potency, µM, for inactives: max response, negative = inhibition, actives largely listed as inhibitors | 360,000 tested, 2.8% active; also: series mostly up to about 57 µM; % is scaled to controls: 0 for no effect and ±100 for the full control effect; nearly all actives have a fitted effect of over 65% in size
BAZ2B block – blocks human BAZ2B | Potency, µM (highest dose often 114 µM), without a hit: at the top dose activity change, negative = inhibition, hits mostly inhibitors | AlphaScreen BAZ2B-H3K14Ac peptide displacement | 360,000 tested, 4.4% active; also: % is scaled to controls: 0 for no effect and ±100 for the full control effect; nearly all actives have a fitted effect of over 60% in size
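BAZ2B (50 nM) with biotin-H3(5-23)K14Ac peptide (50 nM) in PBS pH 7.4, 0.01% Tween-20, preformed 30 min, then compound 30 min at room temperature; top concentration 110uM. AlphaScreen streptavidin donor/nickel chelate acceptor beads (10 ug/mL final), 20 min dark, signal read.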
JMJD2A Tudor inh – blocks the human JMJD2A Tudor domain | AlphaScreen JMJD2A-Tudor / H3K4me3 peptide binding | Potency, µM (titrated, usually from 114 µM), for inactives: at the highest dose activity change, negative = inhibition, usual class: inhibitors | 390,000 tested, 4.4% active | AID 504339; also: % is scaled to controls: 0 for no effect and ±100 for the full control effect; nearly all actives have a fitted effect of over 50% in size
* marks the source's active call; other numbers are inactive results; [ ] = another dose, or the depositor's remark. In the library only some 11% were active in any assay of this set; here they are far more common. Calls follow the shape of the dose curve; as a rule, active = well fitted curve in the direction sought with a large enough effect; inconclusive = small, poorly fitted or top-dose-only effect, or another doubt; inactive = no such curve, though single readings can be large; an effect the other way counts as inactive or inconclusive. Potency is read from the fitted curve at half-maximal effect.

Results for COc1ccc(OC)c(-c2nnc3n2N=C(c2ccccc2OC)CS3)c1 ?
JMJD2A Tudor inh: 79µM*

Results for Cc1cc(=S)c2ccccc2[nH]1 ?
HP1b chromo inh: 11%; VDR inhibitor: -3%; G9a block: 2µM*; PLK1 PBD inh: inconclusive; BAZ2B block: inconclusive; JMJD2A Tudor inh: inconclusive

How did COc1ccc2c(c1OC)C(=O)OC2[C@H]1c2c(cc3c(c2OC)OCO3)CCN1C (stereo not given in full) do in these assays?
VDR inhibitor: -4%; G9a block: 0%[12.7 µM]

How did O=C(CSc1nnc(-c2ccccc2)n1Cc1ccco1)Nc1ccc2c(c1)OCCO2 do in these assays?
HP1b chromo inh: -1%; VDR inhibitor: -16%; G9a block: 40µM*; PLK1 PBD inh: -16%; BAZ2B block: -38%; JMJD2A Tudor inh: -31%

Results for CC(O)C1CCC2C3CCC4CC(O)CCC4(C)C3C(=O)CC12C (stereo not given) ?
HP1b chromo inh: 52%; VDR inhibitor: 5%; PLK1 PBD inh: 3%; JMJD2A Tudor inh: -5%

What do the screens show for `CCCCC[n+]1ccn(-c2nc3ccccc3nc2[N-]S(=O)(=O)c2ccccc2)c1`?
HP1b chromo inh: 16%; VDR inhibitor: -26%; G9a block: -34%; PLK1 PBD inh: -10%; BAZ2B block: 20µM*; JMJD2A Tudor inh: -3%

Results for CCOC(=O)Cn1nc(-c2ccccc2)c2cnc3ccc(C)cc3c21 ?
HP1b chromo inh: 32%; VDR inhibitor: -10%; G9a block: 56µM*; PLK1 PBD inh: -10%; BAZ2B block: -29%; JMJD2A Tudor inh: -30%

What do the screens show for `COc1ccc(S(=O)(=O)N/N=C(/C)c2ccncc2)cc1OC`?
HP1b chromo inh: 45%; VDR inhibitor: -10%; G9a block: 11µM*; PLK1 PBD inh: -14%; BAZ2B block: -24%; JMJD2A Tudor inh: -17%

Results for CCOc1ccc(/C=N/Nc2ccc(C(F)(F)F)cc2[N+](=O)[O-])cc1O ?
HP1b chromo inh: -30%; VDR inhibitor: -18%; G9a block: 45µM*; PLK1 PBD inh: -13%; BAZ2B block: inconclusive; JMJD2A Tudor inh: -30%

Results for C[C@@H]1CN([C@@H](C)CO)S(=O)(=O)c2ccc(Br)cc2O[C@H]1CN(C)Cc1ccccn1 ?
PLK1 PBD inh: -10%

How did COc1cccc(CNCc2ccc(C(=O)O)cc2)c1OC do in these assays?
HP1b chromo inh: 12%; VDR inhibitor: 5%; G9a block: -35%; PLK1 PBD inh: -6%; BAZ2B block: -32%; JMJD2A Tudor inh: 4%

How did Cc1ccc(SCC(=O)Nc2ccc(F)cc2[N+](=O)[O-])cc1C do in these assays?
HP1b chromo inh: 50µM*; VDR inhibitor: -2%; G9a block: inconclusive; PLK1 PBD inh: -11%; BAZ2B block: 13µM*; JMJD2A Tudor inh: inconclusive

Results for COc1cc(NC(=O)NC(C)(C(F)(F)F)C(F)(F)F)cc(OC)c1OC ?
HP1b chromo inh: 18%; VDR inhibitor: -1%; G9a block: 50µM*; PLK1 PBD inh: -13%; BAZ2B block: 0%; JMJD2A Tudor inh: -5%[57.1 µM]

What do the screens show for `COc1ccc(/C=C/C(=O)c2cc3c(cc2N)OCO3)cc1`?
HP1b chromo inh: 40µM*; VDR inhibitor: 7%; G9a block: 18µM*; PLK1 PBD inh: 3%; BAZ2B block: 22µM*; JMJD2A Tudor inh: 28µM*

How did CC(C)(C)NC(=O)C(c1cccs1)N(C(=O)c1csnn1)c1cccc(F)c1 (stereo not given) do in these assays?
HP1b chromo inh: 41%; VDR inhibitor: 3%; PLK1 PBD inh: 3%; BAZ2B block: inconclusive; JMJD2A Tudor inh: 4%

How did O=S(=O)(Nc1cccc(Cl)c1)c1ccc2oc(=S)[nH]c2c1 do in these assays?
HP1b chromo inh: -15%; VDR inhibitor: inconclusive; G9a block: 25µM*; PLK1 PBD inh: 34µM*; JMJD2A Tudor inh: 20µM*

Results for CN1/C(=C\C(=O)COC(=O)c2ccc([N+](=O)[O-])o2)C(C)(C)c2ccccc21 ?
HP1b chromo inh: 18%; VDR inhibitor: -5%; G9a block: 20µM*; PLK1 PBD inh: -8%; BAZ2B block: inconclusive; JMJD2A Tudor inh: -29%

What do the screens show for `CCN(CC)C(=O)c1c([N+](=O)[O-])c(C(C)(C)C)nn1C`?
HP1b chromo inh: 35%; VDR inhibitor: 8%; G9a block: -1%[59 µM]; PLK1 PBD inh: -1%; BAZ2B block: -2%; JMJD2A Tudor inh: 7%

What do the screens show for `O=C(O)c1c2ccccc2cc2ccccc12`?
VDR inhibitor: -11%

What do the screens show for `Cc1nc2sc3c(=O)[nH]nnc3c2c(C)c1Br`?
HP1b chromo inh: 13%; VDR inhibitor: 3%; G9a block: 4%[0.501 µM]; PLK1 PBD inh: -16%; BAZ2B block: 17%; JMJD2A Tudor inh: -3%

What do the screens show for `O=[N+]([O-])c1cc(C(F)(F)F)ccc1NC1CCN(Cc2ccccc2)CC1`?
HP1b chromo inh: 50µM*; VDR inhibitor: -13%; G9a block: 35µM*; PLK1 PBD inh: -8%; BAZ2B block: 25µM*; JMJD2A Tudor inh: 35µM*

What do the screens show for `CC(=O)N1c2ccc(S(=O)(=O)NC(CC(=O)O)c3ccc(Br)cc3)cc2CC1C` (stereo not given)?
HP1b chromo inh: 18%; VDR inhibitor: inconclusive; G9a block: 7%; PLK1 PBD inh: 27µM*; BAZ2B block: -15%[57.1 µM]; JMJD2A Tudor inh: inconclusive

What do the screens show for `O=C(N1CCOCC1)C1(c2ccc(Cl)cc2)CCCC1`?
HP1b chromo inh: 23%; VDR inhibitor: -11%; G9a block: 7%[59 µM]; PLK1 PBD inh: -6%; BAZ2B block: 0%; JMJD2A Tudor inh: -1%

How did CC(=O)Nc1cccc(-c2csc(C(O)c3ccc(F)c(F)c3)n2)c1 (stereo not given) do in these assays?
PLK1 PBD inh: -1%

What do the screens show for `CCOC(=O)N1CC=C2C(C#N)=C(N)C(C#N)(C#N)[C@H](c3cccs3)C2C1` (stereo not given in full)?
HP1b chromo inh: 50%; VDR inhibitor: -9%; G9a block: 4%[59 µM]; PLK1 PBD inh: -14%; BAZ2B block: 3%; JMJD2A Tudor inh: -15%[57.1 µM]

Results for O=C(CSc1nnc(COc2ccc(Cl)cc2)o1)N1CCN(c2ccccc2)CC1 ?
HP1b chromo inh: 2%; VDR inhibitor: inconclusive; G9a block: inconclusive; PLK1 PBD inh: 30µM*; BAZ2B block: 0%; JMJD2A Tudor inh: inconclusive

How did COc1ccccc1NC(=O)Cn1c(=O)n(-c2cccc(C)c2)c(=O)c2c1c1cc(C)ccc1n2C do in these assays?
HP1b chromo inh: 29%; VDR inhibitor: 8%; G9a block: 5%[59 µM]; BAZ2B block: 7%; JMJD2A Tudor inh: -17%

Results for COCCNC(=O)C[C@H]1C[C@H]2c3cc(NS(=O)(=O)c4ccc(F)cc4)ccc3O[C@H]2[C@H](CO)O1 ?
PLK1 PBD inh: -7%
